From PubChem BioAssay
TDP1 cell noCPT – qHTS for Inhibitors of human tyrosyl-DNA phosphodiesterase 1 (TDP1): qHTS in cells in absence of CPT. DT40 Tdp1-/- hTDP1 cells, no CPT, ATP luminescence, 48 h. Potency, µM (top dose mostly 46.2 µM), for inactives: at the top dose activity change, negative = growth inhibition, actives largely listed as inhibitors. actives 15% (n = 420,000). AID 686978, 2013; also: potency is read from the fitted curve at half-maximal effect; nearly all actives have a fitted effect of over 55% in size
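Growth kinetics read by CellTiter-Glo luminescence after ≥48 hr at 37 °C. Cells: DT40 Tdp1-/- stably carrying human TDP1, 400 per well, compound exposure in the absence of CPT (DMSO vehicle).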
DT40 TDP1 CPT – growth inhibition of DT40 Tdp1-/-;hTDP1 cells with camptothecin (screen for TDP1 inhibitors) | chicken DT40 Tdp1-/-;hTDP1 cells + 20 nM CPT, ATP luminescence, 48 h | Potency, µM (top dose mostly 46.2 µM), for inactives: at the top dose activity change, negative = growth inhibition, most hits filed as inhibitors | actives 12% (n = 420,000); also: potency is read from the fitted curve at half-maximal effect; nearly all actives have a fitted effect of over 55% in size
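Chicken DT40 Tdp1-/- cells stably complemented with human TDP1 were seeded at 400 cells/well in medium containing 20 nM camptothecin, exposed to pin-transferred compounds, and grown at 37 °C for at least 48 hr. Viability was read as ATP luminescence.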
TDP1 block – inhibitors of human tyrosyl-DNA phosphodiesterase TDP1; Q9NUW8; recombinant TDP1, AlphaScreen DNA substrate cleavage; Potency, µM (series often up to 130 µM), for the others: top-dose activity change, negative = inhibition, most hits filed as inhibitors; actives 0.28% (n = 350,000); AID 485290; also: potency is read from the fitted curve at half-maximal effect; nearly all actives have a fitted effect of over 40% in size
Target sequence (Q9NUW8 whole entry, looked up): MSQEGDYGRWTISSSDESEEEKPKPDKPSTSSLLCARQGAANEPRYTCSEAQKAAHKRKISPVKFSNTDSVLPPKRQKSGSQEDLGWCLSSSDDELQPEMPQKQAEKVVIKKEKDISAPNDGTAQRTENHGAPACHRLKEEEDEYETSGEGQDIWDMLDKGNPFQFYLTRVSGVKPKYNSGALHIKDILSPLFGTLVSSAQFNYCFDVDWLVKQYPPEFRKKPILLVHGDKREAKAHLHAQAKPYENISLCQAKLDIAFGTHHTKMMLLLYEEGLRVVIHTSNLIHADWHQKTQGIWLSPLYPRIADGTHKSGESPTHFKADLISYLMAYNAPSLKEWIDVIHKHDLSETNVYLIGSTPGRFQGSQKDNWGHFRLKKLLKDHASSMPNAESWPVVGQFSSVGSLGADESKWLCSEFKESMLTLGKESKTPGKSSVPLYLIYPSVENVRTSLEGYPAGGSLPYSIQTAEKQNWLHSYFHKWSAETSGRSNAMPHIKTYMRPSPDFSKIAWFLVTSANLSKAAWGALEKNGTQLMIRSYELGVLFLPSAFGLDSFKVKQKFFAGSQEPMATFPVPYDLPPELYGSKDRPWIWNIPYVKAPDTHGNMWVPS
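Enzyme-compound mixtures sat 15 min at room temperature, followed by a 5 min reaction with 15 nM final substrate and 10 min with AlphaScreen beads. Recombinant human Tdp1 was used at 1 nM final.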
IL-1B inflam inh – blocks inflammasome-driven IL-1 beta release. actives 4.7% (n = 360,000). activity change, % at 57.5 µM. THP-1 LPS/ATP IL-1B secretion, AlphaLISA, 16 h; active compounds read low; in the data active = activity change below about -50%; inconclusive = mostly about -30% to -49%
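Secreted IL-1B measured by AlphaLISA bead assay after 16 h compound exposure of THP-1 cells; compounds (final up to 57.5 uM) added 1 h before LPS (250 ng/mL) and ATP (1.25 mM) stimulation; lower signal means less secretion.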
ELG1 DNA repair – inhibitors of ELG1-dependent DNA repair in HEK293T cells. HEK293T ELG1-luciferase reporter, luminescence, 16 h; DNA damage induced by 5-fluorouridine. Potency, µM (titrated, usually from 46.1 µM), for inactives: at the highest dose activity change, negative = inhibition, most hits filed as inhibitors. actives 2.3% (n = 330,000). AID 504467; also: potency is read from the fitted curve at half-maximal effect; nearly all actives have a fitted effect of over 55% in size
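DMSO vehicle served as the neutral condition. Each well held 2,000 cells given 5-fluorouridine plus compound; after 16 hr at 37 °C/5% CO2, ONE-Glo was added and luciferase measured 30 min later.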
Giardia kill – kills Giardia lamblia | Giardia lamblia trophozoite viability | activity change, % at 7.66 µM, hits read low | actives 0.15% (n = 340,000) | AID 540267; in the data active = activity change below about -80%; inconclusive = between about -30% and that limit;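 also: parasites exposed to compound for two days anaerobically before the ATP read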
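Luminescence from cellular ATP indicates surviving trophozoites (100 cells/well) following 48 hrs anaerobic compound treatment at 37 deg C; signal develops 15-30 min at room temperature.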
Numbers without * were called inactive; u = inconclusive; x = no result given; [ ] = dose if it differs, or a comment. In the library only some 19% were active in any assay of this set; here they are far more common. Unless noted, calls follow the shape of the dose curve; as a rule, active = well fitted curve in the direction sought with a large enough effect; inconclusive = small, poorly fitted or top-dose-only effect, or another doubt; inactive = no such curve, though single readings can be large; an effect the other way counts as inactive or inconclusive. % is scaled to controls: 0 for no effect and ±100 for the full control effect.

SMILES	TDP1 cell noCPT	DT40 TDP1 CPT	TDP1 block	IL-1B inflam inh	ELG1 DNA repair	Giardia kill
COc1ccc(CN([C@H](C)CO)S(=O)(=O)N(Cc2ccccc2)[C@H](CO)C(C)C)cc1	16µM*	35µM*	0%	0	-12%	-14
COc1ccc(Nc2c(-c3ccccn3)nc3ccc(Cl)cn23)cc1	1.6µM*	12µM*	15%	x	x	x
COc1cccc(C(=O)/C=C/c2ccc(N3CCCCC3)c([N+](=O)[O-])c2)c1	u	18µM*	12%	-96*	1%	27
CN(CCO)c1cc(Sc2nc3ccccc3s2)c2nonc2c1[N+](=O)[O-]	1.8µM*	2.1µM*	5%	-17	16%	1
COc1cccc(C(CNC(=O)c2ccc(Cl)c(S(=O)(=O)N3CCCC3)c2)N(C)C)c1 (stereo not given)	21µM*	u	0%	-14	u	3
CN(c1ccccc1)S(=O)(=O)c1ccc(NC(=S)NC(=O)C2CC2)cc1	12µM*	u	3%	-11	-22%	-6
Cc1cccnc1NC(=S)NCCc1ccccc1	21µM*	u	10%	-21	u	4
COC(=O)/C(C#N)=C/c1c(N2CCN(c3cccc(Cl)c3)CC2)nc2c(C)cccn2c1=O	u	u	x	50	u	-12
Cc1ccc(CCNC(=O)c2ccc3c(Cl)c4c(nc3c2)CCCC4)cc1	18µM*	u	7%	x	x	x
COc1ccc(-c2oc(=O)c3cc(OC)c(OC)cc3c2-c2ccc3c(c2)OCO3)cc1	18µM*	16µM*	-1%	-11	u	-17
CC12CC[C@@](C(=O)O)(C(=O)C1=O)C2(C)C	4%[9.04 µM]	20%[9.04 µM]	6%	x	x	x
COc1ccc(-c2noc(-c3cc(C(C)C)[nH]n3)n2)cc1	18µM*	21µM*	3%	x	x	x
CCc1ccccc1N(C)C(=O)c1cn(-c2cccc(OC)c2)c(=O)c2ccccc12	16µM*	15µM*	1%	x	x	x
CC(=O)Nc1ccc(NC(=O)C(C)OC(=O)CCCOc2ccc(Cl)cc2C)cc1 (stereo not given)	-25%	-17%	-3%	36	17%	-6
COc1ccc(NC(=O)Nc2nnc(Cc3ccc(F)cc3)s2)cc1	26µM*	-21%	x	-14	u	-4
O=C(Cn1cc(SCc2ccc(Br)cc2)c2ccccc21)N1CCCCC1	16µM*	u	-3%	x	x	x
CCOC(=O)c1c(-c2ccccc2)nc2c(C)cccn12	16µM*	15µM*	1%	11	-17%	-1
CC(C)[C@H](NC(=O)c1ccccc1)C(=O)OCC(=O)N1CCCc2ccccc21	-15%	-20%	-3%	-5	-12%	3
Cc1ccsc1CN1CCc2nnc(CCNC(=O)c3ccc(F)cc3)n2CC1	-10%	5%	x	x	x	x
C=C1C(=O)O[C@@H]2[C@H]3O[C@]3(C)CC/C=C(\C)CC[C@@H]12	5.2µM*	4.6µM*	7%	-110*	x	9
C/C(=N\NC(=O)c1ccccn1)c1ccc(C(=O)O)s1	x	x	0%	x	u	x
COc1cccc(CNC(=O)c2c(OC)cc(=O)n3c2CCN(C(=O)c2ccccc2Cl)CC3)c1	-8%	1%	x	x	x	x
Cc1ccc(C(C)C)c(OCCSc2nc(-c3cccs3)nc3cc(=O)[nH]n23)c1	u	u	0%	x	x	x
O=C(Nc1ccc(Cl)c(Cl)c1)N1CCSCC1	u	-24%	2%	-29	u	-21
Clc1ccc(CSc2nncn2-c2ccc3c(c2)OCCO3)cc1	5.8µM*	2.6µM*	-4%	x	-9%	-9
SMILES	TDP1 cell noCPT	DT40 TDP1 CPT	TDP1 block	IL-1B inflam inh	ELG1 DNA repair	Giardia kill
CC(=O)Nc1cc(-c2ccc(F)cc2)cn2c(-c3ccc(F)c(Cl)c3)cnc12	23µM*	u	x	-13	x	x
Fc1ccc(C(c2nnc(-c3ccccc3)o2)N2CCN(c3ccccc3)CC2)c(Cl)c1 (stereo not given)	21µM*	u	11%	x	x	x
O=C(Nc1ccc2nc(SCCOc3ccccc3Cl)sc2c1)c1cccs1	u	u	-4%	x	x	x
Cc1c(P(=S)(c2ccccc2)c2ccccc2)c2ccccc2n1C/C=C/c1ccccc1	x	x	0%	x	x	x
COc1ccc(C)cc1NC(=O)c1ccccc1N(C)S(=O)(=O)c1ccccc1	21µM*	u	1%	-14	-23%	22
CCOC(=O)N1CCN(c2nc(-c3ccc(Cl)cc3)cs2)CC1	u	-26%	-3%	-1	u	2
Cc1nc(Cl)sc1C(=O)Nc1cccc(Cl)c1C	u	u	0%	-96*	-9%	-9
N#CCCN1CCN(S(=O)(=O)c2ccc(C3CCCCC3)cc2)CC1	-13%	13µM*	0%	0	6%	9
CCNc1nc(NC(C)C)nc(N(C#N)CCOc2ccc(Cl)cc2Cl)n1	u	u	1%	-21	u	0
CCOC(=O)C1CCN(C(c2ccccc2)c2c(O)cc(C)n(Cc3ccco3)c2=O)CC1 (stereo not given)	-5%	-2%	0%	x	x	x
CC(NC(C(=O)c1ccccc1)c1ccccc1)c1ccccc1 (stereo not given)	-14%	4%	x	-20	x	7
Cc1cccc(C2c3[nH]c4ccccc4c3CCN2C(=O)c2ccc(=O)[nH]c2)n1 (stereo not given)	-22%	6%	7%	32	3%	-16
O=C(CSc1cn(CCNC(=O)c2c(F)cccc2F)c2ccccc12)Nc1ccc2c(c1)OCCO2	u	u	2%	x	x	x
COc1ccc(CNC(=O)Cn2cnc3c(NCc4ccccc4)ncnc32)cc1	5.8µM*	10µM*	1%[56.1 µM]	65	-19%	0
O=C(/C=C/c1ccco1)Nc1ccccc1C(=O)O	-9%	7%	14µM*	-4	u	-2
CCCC(NC(=O)C(C)N1CCN(S(=O)(=O)c2ccccc2)CC1)c1ccccc1 (stereo not given)	u	u	0%	8	-6%	7
O=C(C[n+]1ccn(-c2ccccc2)c1)c1ccc([N+](=O)[O-])cc1	16µM*	15µM*	2%	54	-18%	-22
O=C(CN1C(=O)C2CCCCC2C1=O)Nc1cccc([N+](=O)[O-])c1 (stereo not given)	u	-6%	2%	0	12%	-4
